The values below come from PubChem BioAssay (NCI).

Each structure is given as a SMILES string. The panel holds about 83,000 compounds, 20% with a hit somewhere; the sample as a whole holds those more often.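 Single-concentration screen, 48 h exposure, 96-well plates. Endpoint: percent growth. Below 10 = active.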 A number with no mark means an inactive call. Active and inactive are the calls of the source.

Some test systems named below: SR leukemia; RPMI-8226 leukemia; OVCAR-8 ovarian; OVCAR-5 ovarian; OVCAR-4 ovarian; SK-OV-3 ovarian; IGROV1 ovarian; OVCAR-3 ovarian; HS 578T breast; NCI/ADR-RES ovarian.
What all share (test): NCI-60 one-dose screen, 48 h (100 = growth as untreated, 0 = no growth, -100 = all killed)
Holding throughout (details): 10 µM

Take `CCN(CC)CCOC(=O)c1ccc(NC(=O)Nc2cccc(Cl)c2)cc1`: the growth in the test on SR leukemia is 96.5%; with RPMI-8226 leukemia, 103%; with OVCAR-8 ovarian, 97.6%; in the test with OVCAR-5 ovarian it was 105%; in the test on OVCAR-4 ovarian, 107%; in the test with SK-OV-3 ovarian, 102%. In addition, the growth in the test on IGROV1 ovarian is 105%; in the test with OVCAR-3 ovarian, 97.6%; in the test with HS 578T breast it was 100%; in the test on NCI/ADR-RES ovarian, 97.5%.
Consider `CC(=O)N(O)c1ccc(/C=C/c2ccccc2)cc1`, for which the growth in the test on SR leukemia is 9.19% (active); with RPMI-8226 leukemia, 46.8%; in the test on OVCAR-8 ovarian it was 32.1%; in the test with OVCAR-5 ovarian it was 33.1%; with OVCAR-4 ovarian, 54.7%; in the test on SK-OV-3 ovarian, 9.48% (active). The growth in the test with IGROV1 ovarian is -14% (active); with OVCAR-3 ovarian it was 42%; in the test with HS 578T breast, 61.7%; with NCI/ADR-RES ovarian, 22.6%.
Regarding `CCOc1nc(-c2ccccc2)cc2c(O)c(C(=O)N/N=C/c3ccc(OC)cc3)[nH]c(=O)c12`, the growth in the test on SR leukemia was 112%; with RPMI-8226 leukemia, 82.2%; with OVCAR-8 ovarian, 109%; in the test on OVCAR-5 ovarian, 125%; in the test on OVCAR-4 ovarian it was 98.3%; with SK-OV-3 ovarian, 95.5%. The growth in the test with IGROV1 ovarian is 82.3%; with OVCAR-3 ovarian it was 106%; in the test on HS 578T breast it was 96.8%; with NCI/ADR-RES ovarian, 105%.
Regarding `COc1ccccc1CNCCCN1C(=O)c2ccc3c4c(ccc(c24)C1=O)C(=O)N(CCCNCCNCCCN)C3=O`, the growth was 13.6% in the test with SR leukemia; 60.8% in the test with RPMI-8226 leukemia; 12.4% in the test on OVCAR-8 ovarian; 65.9% with OVCAR-5 ovarian; -94.8% (active) in the test on OVCAR-4 ovarian; 52.8% in the test on SK-OV-3 ovarian. Further, the growth with IGROV1 ovarian was 13.4%; in the test on OVCAR-3 ovarian, -14% (active); with HS 578T breast it was 54.6%; with NCI/ADR-RES ovarian it was 96.7%.
As to `COc1cc2nc(Sc3sc(N)nc3C)n(-c3ccc(Oc4ccccc4)cc3)c(=O)c2cc1OC`, the growth was -43.4% (active) in the test on SR leukemia; 67.6% in the test on RPMI-8226 leukemia; 85% with OVCAR-8 ovarian; 106% with OVCAR-5 ovarian; 50.7% in the test on OVCAR-4 ovarian; 114% in the test with SK-OV-3 ovarian. Further, the growth with IGROV1 ovarian was 107%; with OVCAR-3 ovarian, 93.5%; with HS 578T breast it was 88.5%; in the test on NCI/ADR-RES ovarian it was 75.2%.
In the case of `COc1ccc2nc(NC(=O)Nc3c(F)cccc3F)sc2c1`, the growth in the test on SR leukemia was 92%; in the test on RPMI-8226 leukemia, 87.6%; in the test with OVCAR-8 ovarian, 98.9%; in the test on OVCAR-5 ovarian, 108%; in the test with OVCAR-4 ovarian it was 99.6%; with SK-OV-3 ovarian it was 114%. Moreover, the growth is 114% in the test with IGROV1 ovarian, 118% in the test on OVCAR-3 ovarian, 117% in the test on HS 578T breast and 105% with NCI/ADR-RES ovarian.
For the compound `CC(=O)OC1Oc2ccccc2-c2oc(=O)c(-c3ccc(F)cc3)cc21` (stereo not given), the growth is 65.3% in the test with SR leukemia; 90.8% in the test with RPMI-8226 leukemia; 77.7% in the test with OVCAR-8 ovarian; 104% with OVCAR-5 ovarian; 88.6% in the test on OVCAR-4 ovarian; 92.6% in the test on SK-OV-3 ovarian. Besides, the growth in the test on IGROV1 ovarian was 59.8%; in the test on OVCAR-3 ovarian, 110%; in the test with HS 578T breast, -26.6% (active); in the test on NCI/ADR-RES ovarian, 96.4%.
With `Cn1cnc([N+](=O)[O-])c1/C=C1\Oc2ccc(Cl)cc2C1=O`, the growth is 20.7% in the test with SR leukemia; 70.7% with RPMI-8226 leukemia; 72.5% in the test with OVCAR-8 ovarian; 108% with OVCAR-5 ovarian; 92.3% with OVCAR-4 ovarian; 96.2% with SK-OV-3 ovarian. Moreover, the growth was 73.1% in the test with IGROV1 ovarian, 86% in the test with OVCAR-3 ovarian, 104% in the test with HS 578T breast and 100% in the test with NCI/ADR-RES ovarian.
With `COc1cc(-c2nc(-c3nnc(-c4cccnc4)o3)c3ccccn23)cc(OC)c1OC`, the growth in the test with SR leukemia is 104%; with RPMI-8226 leukemia, 60.9%; in the test on OVCAR-8 ovarian, 73.8%; in the test on OVCAR-5 ovarian, 110%; with OVCAR-4 ovarian, 123%; in the test with SK-OV-3 ovarian, 108%. For the same compound, the growth with IGROV1 ovarian was 103%; with OVCAR-3 ovarian, 129%; with HS 578T breast, 103%; with NCI/ADR-RES ovarian, 82.2%.
With `O=[N+]([O-])c1cc2ncccc2c2ncccc12`, the growth in the test on SR leukemia was 74%; with RPMI-8226 leukemia, 82.8%; with OVCAR-8 ovarian, 63.3%; with OVCAR-5 ovarian, 98.3%; in the test on OVCAR-4 ovarian it was 103%; in the test on SK-OV-3 ovarian it was 94.4%. For the same compound, the growth in the test with IGROV1 ovarian is 56.3%; in the test with OVCAR-3 ovarian it was 84.5%; with HS 578T breast, 104%; with NCI/ADR-RES ovarian, 75.1%.
As to `c1ccc(C2CCCCC2)c(OCCCCCN2CCNCC2)c1`, the growth in the test with SR leukemia is -32.9% (active); in the test with RPMI-8226 leukemia, -14.6% (active); with OVCAR-8 ovarian, 83.2%; in the test on OVCAR-5 ovarian, 93.8%; in the test with OVCAR-4 ovarian it was 68.5%; in the test on SK-OV-3 ovarian, 94.9%. Also, the growth with IGROV1 ovarian is 56.7%; in the test with OVCAR-3 ovarian it was 76.9%; with HS 578T breast, 76%; with NCI/ADR-RES ovarian it was 70%.
Turning to `CCOC(=O)Nc1ccc2c(c1)C(=O)N(CCOC)c1ccccc1O2`, the growth with SR leukemia was 17.5%; in the test with RPMI-8226 leukemia, 22.2%; in the test on OVCAR-8 ovarian it was 52.8%; in the test with OVCAR-5 ovarian, 87.9%; in the test on OVCAR-4 ovarian, 62.1%; in the test with SK-OV-3 ovarian, 37.3%. The growth in the test with IGROV1 ovarian was 57.8%; with OVCAR-3 ovarian, 8.46% (active); in the test with HS 578T breast it was 44.4%; in the test on NCI/ADR-RES ovarian, 24.1%.
Regarding `CC(=O)OCC(COC(C)=O)(COC(C)=O)COC(C)=O`, the growth with SR leukemia is 86.6%; in the test on RPMI-8226 leukemia it was 97.6%; in the test with OVCAR-8 ovarian, 103%; in the test with OVCAR-5 ovarian, 102%; in the test on OVCAR-4 ovarian, 112%; in the test on SK-OV-3 ovarian it was 99.6%. The growth in the test with IGROV1 ovarian is 104%; in the test with OVCAR-3 ovarian it was 103%; in the test on HS 578T breast, 101%; in the test on NCI/ADR-RES ovarian it was 106%.
